Data on 94 molecules can be found in PubChem BioAssay AID1117319 (Southern Research Institute, 2015).

The term inhibition denotes the drop in the measured response relative to a control, in per cent.

Each structure is given as a SMILES string. Several values for one entry are separate records, joined by “and”; a condition that tells them apart may be missing. Equal entries are not always repeated. Screen size: about 260,000 compounds; about 1,500 (0.58%) were called active. Inconclusive results (about 5%) are left out.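 Rule for the calls: active = inhibition above a set limit at one or more doses, reproduced on every date tested; inconclusive = results disagree between test dates, or hit never tested in dose response; inactive = the rest.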 The list is a sample of the results. Measured potencies and affinities stand elsewhere.

The target of this assay is Virion infectivity factor (Human immunodeficiency virus type 1 group M subtype B (isolate BH10)) + Virion infectivity factor (Human immunodeficiency virus type 1 group M subtype B (isolate BRU/LAI)) + Virion infectivity factor (Human immunodeficiency virus type 1 group M subtype B (isolate PCV12)) + Virion infectivity factor (Human immunodeficiency virus type 1 group M subtype B (isolate HXB2)) + DNA dC->dU-editing enzyme APOBEC-3G (Homo sapiens) (UniProt P69720+P69721+P69722+P69723+Q9HC16). Kind of assay: HIV-1 Vif–A3G interaction blockers – biochemical, TR-FRET, GST-Vif 1-94, biotin-A3G peptide, dose response retest, primary screen (AID 1117319).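 Note: Vif residues 1-94 fused to GST binding biotinylated APOBEC3G peptide 110-148; 0% = full assay without inhibitor and 100% = GST in place of GST-Vif.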 Conditions: TR-FRET GST-Vif / biotin-A3G peptide binding; active compounds read high.
Turning to `Cc1cccc(CC(Cc2nc3ccccc3[nH]2)c2nc3ccccc3[nH]2)c1` (centres undefined), the inhibition was 10.6% (inactive).
Turning to `Cc1ccc2c(Cl)cc(Cl)c(OCC(=O)Nc3cccc(S(N)(=O)=O)c3)c2n1`, the inhibition was -2.21% (inactive).
Then `Cc1ccc(-c2cc(C(=O)N/N=C/C(Br)=C/c3ccccc3)n[nH]2)o1`, with 27.2% (inactive); and `O=C(N/N=C/C(Br)=C\c1ccccc1)c1ccco1`, with 8.5% (inactive); and `CCOc1ccc(S(=O)(=O)Nc2cccc(C(=O)N3CCN(c4ccccc4O)CC3)c2)cc1`, with 4.44% (inactive).
In the case of `COC(=O)/C(=N/Nc1cccc(C)c1)N1CCCc2ccccc21`, the inhibition is 24.9% (inactive).
On to `COC(=O)/C(=N/Nc1ccccc1OC)N1CCCc2ccccc21`, for which the inhibition was 14.5% (inactive).
Then `O=C(NCCc1ccccc1)C1CCN(S(=O)(=O)c2cccc3nsnc23)CC1`, with -0.39% (inactive).
With `N#C/C(=C/c1ccc(N2CCCCCC2)o1)c1ccc(Cl)cc1`, the inhibition was 17.8% (inactive).
Under `N#C/C(=C/c1ccc(N2CCCCCC2)o1)c1ccc(F)cc1` stands 5.86% (inactive).
Then `Cc1ccc(/C=C/C(=O)NCCCn2ccnc2)cc1`, with -9.33% (inactive); and `O=[N+]([O-])c1c(Nc2ccccn2)cc(Cl)c2nonc12`, with 10.6% (inactive).
Under `O=[N+]([O-])c1c(Nc2ccccc2O)ccc2nonc12` stands 1.82% (inactive).
`CN(C)c1cc(Nc2cccc(O)c2)c([N+](=O)[O-])c2nonc12`: the inhibition is -10.7% (inactive).
Under `CC(=O)Nc1ccc(Nc2cc(N(C)C)c3nonc3c2[N+](=O)[O-])cc1` stands 0.25% (inactive).
As to `CC(C)CC(=O)Nc1ccnn1C1CCN(C(=O)c2ccccc2F)CC1`, the inhibition was -2.89% (inactive).
Then `CCOC(=O)c1c(/N=C/N(C)C)sc(C)c1C`, with -7.57% (inactive); and `O=C(CCCN1C(=O)c2ccccc2C1=O)N1CCc2ccccc2C1`, with -3.95% (inactive).
Under `CN1CCN(C(=O)CN2C(=O)CC(C)(C)S(=O)(=O)c3ccccc32)CC1` stands -1.94% (inactive); under `O=C(NCCc1ccccc1Cl)c1cc(COc2ccc(F)cc2F)on1`, 2.92% (inactive).
Then `O=C(COc1ccc(-c2nnco2)cc1)Nc1ccc(F)c(Cl)c1`, with -11.6% (inactive); and `N=c1c(C(=O)NCc2ccco2)cc2c(=O)n3ccccc3nc2n1CCc1ccccc1`, with 19.6% (inactive); and `CCNC(=O)c1cc2c(=O)n3cccc(C)c3nc2n(CCc2ccccc2)c1=N`, with -4.24% (inactive).
On to `CCOc1cc(N2CCOCC2)c(OCC)cc1NC(=O)CSc1nc(N)cc(=O)[nH]1`, for which the inhibition is -6.18% (inactive).
Then `CCOc1cc(N2CCOCC2)c(OCC)cc1NC(=O)CSc1ncccn1`, with -9.38% (inactive); and `CCOc1cc(N2CCOCC2)c(OCC)cc1NS(=O)(=O)c1ccc2c(c1)CC(=O)N2`, with 9.5% (inactive); and `CCOc1cc(N2CCOCC2)c(OCC)cc1NC(=O)C(C)C`, with 32.2% (inactive).
Then `CCOc1cc(N2CCOCC2)c(OCC)cc1NC(=O)C(C)(C)C`, with 31% (inactive).
As for `CCN(CC)S(=O)(=O)c1ccc(N2CCOCC2)c(NS(=O)(=O)c2ccc(Cl)s2)c1`, the inhibition is 7% (inactive).
As to `CC1CCCC(C)N1C(=O)COc1cccc(Oc2ccccc2)c1` (centres undefined), the inhibition is -6.13% (inactive).
With `O=C(Oc1cc(-c2ccccc2)no1)c1cccc(C(F)(F)F)c1`, the inhibition was 12% (inactive).
Turning to `CCCN(CC(=O)Nc1ccccc1C)C(=O)c1ccc(C)c(S(=O)(=O)N2CCCCC2)c1`, the inhibition is -7.29% (inactive).
Then `COc1ccc(C(=O)NCc2cccnc2)cc1Br`, with 7.76% (inactive); and `CCCCn1c(N)c(N(CC)C(=O)/C=C/c2ccco2)c(=O)[nH]c1=O`, with -7.61% (inactive); and `CCCCN1C(=O)NC(NC(=O)c2ccco2)(C(F)(F)F)C1=O` (centres undefined), with -1.08% (inactive).
Turning to `COC(=O)C(=C/C=C/c1ccco1)C(=O)OC`, the inhibition was 32.7% (inactive).
Under `Cn1nnc(NC(=O)/C=C/c2ccco2)n1` stands 11.5% (inactive); under `CC1Cc2c([nH]c3ccccc23)C(=O)N1` (centres undefined), 0.31% (inactive).
Then `COc1c2ccoc2c(OC(C)=O)c2oc(C)cc(=O)c12`, with 0.13% (inactive).
In the case of `COC(=O)Cn1cnc2c1c(=O)n(C)c(=O)n2C`, the inhibition is 1.38% (inactive).
Then `Cc1csc(NC(=O)C2CCCCN2S(=O)(=O)c2ccccc2)n1` (centres undefined), with 1.7% (inactive); and `CCc1nnc(SCC(=O)Nc2ccc(C(C)=O)cc2)nc1CC`, with 2.81% (inactive); and `COc1cccc(NC(=O)CSc2ccc(-c3ccco3)nn2)c1`, with 3.97% (inactive).
Take `CC(=O)c1ccc(NC(=O)CSc2ccc(-c3ccco3)nn2)cc1`: the inhibition is -1.56% (inactive).
In the case of `COc1cccc(NC(=O)CSc2nc(N)cc(N)n2)c1`, the inhibition was 3.65% (inactive).
In the case of `Cc1ccc(NC(=O)CSc2nnc(-c3ccco3)c(-c3ccco3)n2)cc1`, the inhibition was 25.5% (inactive).
`O=C(CSc1n[nH]c(-c2ccco2)n1)Nc1ccccc1`: the inhibition is 5.48% (inactive).
Under `COc1ccc(CCNC(=O)COC(=O)/C=C/c2ccc(OCC#N)c(OC)c2)cc1OC` stands 5.39% (inactive).
Consider `CC(=O)Nc1ccc(NC(=O)Cn2ccc([N+](=O)[O-])n2)cc1`, for which the inhibition is 11.7% (inactive).
In the case of `COc1cccc(C2CC(c3cccs3)=NN2C(=O)CSC2=NN3CCCC(=O)N=C3S2)c1OC` (centres undefined), the inhibition is 0.81% (inactive).
Under `O=C(c1ccco1)N1CCN(Cc2cc(=O)c(OCc3cccc(F)c3)co2)CC1` stands -1.67% (inactive); under `S=c1nc(-c2ccccc2)oc2c1CCCC2`, 2.15% (inactive).
Turning to `O=[N+]([O-])c1ccc(-c2nc(=S)c3c(o2)CCCC3)cc1`, the inhibition is 0.66% (inactive).
Take `Cc1nc2oc3ccccc3c(=O)c2cc1C(=O)O`: the inhibition is -10.2% (inactive).
Then `Cc1ccc(C)c(N2CCN(S(=O)(=O)c3ccc4c(c3)CCC(=O)N4)CC2)c1`, with 24.6% (inactive); and `COc1ccc(C(=O)COC(=O)CNC(=O)c2ccc(Cl)cc2Cl)c(OC)c1`, with 3.17% (inactive).
Regarding `CCOc1ccc(NC(=O)CSCc2cnn(-c3ccccc3)c2-n2cccc2)cc1`, the inhibition was -1.2% (inactive).
As for `Cc1cc(C)cc(NC(=O)CSCc2cnn(-c3ccccc3)c2-n2cccc2)c1`, the inhibition is -0.62% (inactive).
Under `Cc1cc2ccccc2n1CCNC(=O)C1CCCC1` stands 23.5% (inactive).
On to `O=C(NCCn1ccc2ccccc21)C1CCCCC1`, for which the inhibition is -2.31% (inactive).
Under `CC(C)CC(=O)NCc1ccc2[nH]c3c(c2c1)CCCC3` stands 5.99% (inactive); under `O=C(CCN1CCC(c2ccc(Cl)s2)=N1)c1ccc(Cl)s1`, -2.16% (inactive); under `CC(=O)NCC(=O)NC(Cc1ccccc1)C(N)=O` (centres undefined), 18.9% (inactive).
Then `COc1cc(/C=C(\C#N)C(=O)N2CCOCC2)cc(Br)c1O`, with -3.89% (inactive); and `NC(=O)/C(=C\c1ccco1)NC(=O)c1ccco1`, with 13.1% (inactive).
Then `CC(=C\C(=O)O)/C(=C/c1ccco1)C(=O)O`, with 29.9% (inactive).
Take `Cc1ccc2sc(N(CCCN(C)C)C(=O)c3ccc(S(=O)(=O)N4CCOCC4)cc3)nc2c1C`: the inhibition was 7.87% (inactive).
In the case of `COc1cc(CNC(C)(C)CO)cc(Br)c1OCc1ccccc1`, the inhibition was 14.2% (inactive).
Turning to `CCOc1ccccc1CNc1ccc(O)cc1`, the inhibition was -1.14% (inactive).
Under `CCOc1cc(CNc2ccccc2)cc(Br)c1OCc1ccc(F)cc1` stands -2.02% (inactive).
Under `C=CCOc1c(CNc2ccc(C(=O)O)cc2)cccc1OCC` stands 5.17% (inactive).
Under `CCOc1cccc(CNn2cnnc2)c1OCc1ccccc1Cl` stands 3.09% (inactive); under `Fc1cccc(COc2ccccc2CNc2ccccc2)c1`, 8.86% (inactive).
Consider `O=C(O)c1ccc(CNCc2cccc(OCc3ccc(F)cc3)c2)cc1`, for which the inhibition is -2.79% (inactive).
Under `O=[N+]([O-])c1ccc(COc2cccc(CNc3ccc(F)cc3)c2)cc1` stands 26.4% (inactive); under `O=C(c1cccn2c(=O)c3ccccc3nc12)N1CCN(Cc2ccc3c(c2)OCO3)CC1`, 3% (inactive); under `CN(C)CCn1cnc2c(c1=N)C(c1ccccc1)c1ccc3ccccc3c1O2` (centres undefined), -7.72% (inactive).
As to `CC1(C)Cc2ccccc2C(C(=O)c2ccccc2)=N1`, the inhibition is -10.3% (inactive).
Regarding `CCOC(=O)c1cc2sccc2n1CC(=O)N1CCCc2ccccc21`, the inhibition is -4.99% (inactive).
Then `CCN1CCN(CC(=O)N2N=C(c3cccs3)CC2c2ccc(C)cc2)C(=O)C1=O` (centres undefined), with 1.42% (inactive); and `Cc1csc(NC(=O)COc2ccc3c(C)cc(=O)oc3c2)n1`, with -13.9% (inactive).
In the case of `Cc1cccc(N2CCN(C(=O)CCNS(=O)(=O)c3ccc4c(c3)CCC(=O)N4)CC2)c1C`, the inhibition was -0.88% (inactive).
Then `CC(=O)c1ccc(N2CCN(C(=O)c3cc(C)on3)CC2)cc1`, with 11.8% (inactive); and `CC(c1cccs1)N(C)Cc1nc(CCc2ccccc2)no1` (centres undefined), with 2.69% (inactive).
Under `CN1C(=O)[C@H]2[C@@H](c3ccc(C(F)(F)F)cc3)N[C@]3(CCCN(CC4CCCCC4)C3=O)[C@H]2C1=O` stands 2.73% (inactive).
Then `CCN(CC(=O)NC1CCS(=O)(=O)C1)C(=O)C(c1ccccc1)c1ccccc1` (centres undefined), with 1.78% (inactive) and 11.2% (inactive); and `CC(=O)N1CCN(S(=O)(=O)c2cccc(C(=O)NNC(=O)COc3c(C)cccc3C)c2)CC1`, with -12.3% (inactive).
As for `N#CCN1C(=O)C(=O)N(Cc2cccc(C(F)(F)F)c2)C1=O`, the inhibition was -1.35% (inactive).
In the case of `CC(NC(=O)c1ccccc1[N+](=O)[O-])C1CC2CCC1C2` (centres undefined), the inhibition was 1.73% (inactive).
On to `O=C(Nn1cnc2ccccc2c1=O)c1ccc([N+](=O)[O-])cc1`, for which the inhibition is -7.54% (inactive).
Regarding `c1ccc(CNn2nnnc2-c2ccccc2)cc1`, the inhibition is 1.36% (inactive).
Then `O=[N+]([O-])c1ccc(COc2cccc(CNc3ccc(Br)cc3)c2)cc1`, with 2.31% (inactive); and `Oc1ccc(NCc2ccc(OCc3ccccc3)cc2)cc1`, with 17.4% (inactive).
Under `CN(C)S(=O)(=O)c1ccc(N2CCCC2)c(C(=O)Nc2nc3c(ccc4ccccc43)s2)c1` stands -35.6% (inactive).
